Source: PubChem
Mtb BioA inh = inhibitors of Mycobacterium tuberculosis BioA enzyme | purified M. tuberculosis BioA enzyme, plate reader | inhibition, % at 9.99 µM | hit rate 0.096% among 360,000 | AID 602481; in the data active = inhibition above about 40%
Mtb FBA inh = inhibits M. tuberculosis FBA enzyme. P9WQA3. purified M. tuberculosis FBA, fluorescence read-out. inhibition, % at 1 µM. hit rate 2.3% among 360,000. AID 588726;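 also: 0% = vehicle and 100% = reference inhibitor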
Target sequence (P9WQA3 whole entry, looked up): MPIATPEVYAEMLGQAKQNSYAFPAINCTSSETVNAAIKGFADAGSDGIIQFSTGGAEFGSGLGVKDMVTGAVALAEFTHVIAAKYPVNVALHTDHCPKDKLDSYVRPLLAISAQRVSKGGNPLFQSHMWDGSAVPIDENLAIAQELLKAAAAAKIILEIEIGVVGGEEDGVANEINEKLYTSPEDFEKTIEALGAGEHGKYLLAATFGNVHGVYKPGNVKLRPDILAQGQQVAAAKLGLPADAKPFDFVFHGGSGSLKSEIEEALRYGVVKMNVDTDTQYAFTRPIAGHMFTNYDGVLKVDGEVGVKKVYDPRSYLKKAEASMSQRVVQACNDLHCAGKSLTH
FadD28 binding = M. tuberculosis FadD28 bisubstrate binding inhibition; FadD28 bisubstrate probe binding, fluorescence polarization; inhibition, % at 12.5 µM; hit rate 0.22% among 360,000; AID 588549; in the data active = inhibition above about 8.5%, passing the limit was not always enough
GDH-TPI counter-1 = GDH-TPI coupled enzyme inhibition counter-screen; GDH-TPI coupled enzyme counterscreen, NADH absorbance; inhibition, % at 4.8 µM; hit rate 1.2% among 360,000; AID 588335; in the data active = inhibition above about 30%;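 also: 0% = DMSO wells and 100% = wells lacking the enzyme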
Mtb hypoxia inh = reduces hypoxia-regulated biosensor signal in M. tuberculosis; M. tuberculosis hypoxia-regulated fluorescent reporter, fluorescence; fluorescence inhibition, % (no concentration beside the values); hit rate 0.1% among 300,000; AID 1159583; in the data active = fluorescence inhibition mostly above about 23%, no sharp cut-off; inactive = mostly below about 17%
Mtb FBA confirm = Mtb FBA inhibition, confirmed. shares compounds with Mtb FBA inh. purified M. tuberculosis FBA, fluorescence read-out. inhibition, % at 1 µM. hit rate 78% among 5,600. AID 651616;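 also: 0% = vehicle wells and 100% = reference inhibitor wells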
GDH-TPI counter-2 = inhibits GDH-TPI coupling enzymes, flagging Mtb FBA hits | shares compounds with Mtb FBA inh | GDH-TPI coupled enzyme counterscreen, fluorescence | inhibition, % at 1 µM | hit rate 81% among 5,600; in the data active = inhibition above about 10%
GDH-TPI dose = counter-screen for M. tuberculosis FBA inhibitors: GDH-TPI dose response; shares compounds with Mtb FBA inh; GDH-TPI coupled enzyme assay, fluorescence, artifact counterscreen; IC50, µM; AID 652145; hit rate 79% among 170; call rule not given here
Starred values were filed as active, the others as inactive; · = no result given; + = active, no number. Most compounds without a hit are left out; they make up all but 2.9% or so of the library. Rule as the data show it, unless noted: active = inhibition above about 27%; inactive = the rest.

SMILES	Mtb BioA inh	Mtb FBA inh	FadD28 binding	GDH-TPI counter-1	Mtb hypoxia inh	Mtb FBA confirm	GDH-TPI counter-2	others
COc1cc2c(cc1OC)C(C1C(=O)CC(C)CC1=O)N(C(=O)CCl)CC2 (stereo not given)	·	31*	-1	1	11	11	5	GDH-TPI dose=>10
CC(Oc1ccc2c3c(c(=O)oc2c1)CCCC3)C(=O)NCCN1CCOCC1 (stereo not given)	1	51*	-2	12	11	76*	61*
c1csc(Cn2c(-c3cccs3)nc3ccccc32)c1	5	63*	-17	34*	-5	25	28*
O=C(COc1ccc([N+](=O)[O-])cc1)Nc1nc(-c2ccccn2)cs1	0	28*	-5	10	19	+	+
c1cncc(-c2noc(-c3cccc4ccccc34)n2)c1	0	28*	-2	4	2	22	20*
CCCc1cc(=O)oc2cc(C)cc(OCC(=O)NC3CC3)c12	-1	93*	1	14	0	1	2
CCCCCCCCCC(=O)OCC(O)CO (stereo not given)	1	1	0	3	2	·	·
Cc1cc(N2CCOCC2)nc2ccc(NC(=O)CCC(=O)N3CCCC(C)C3)cc12 (stereo not given)	-1	54*	-2	15	0	114*	84*
Clc1cccc(-c2nc3nc4ccccc4nc3n2Cc2ccccc2)c1	·	3	-3	-1	·	·	·
COc1cc2[nH]c(C(=O)N3CCN(c4ccccc4F)CC3)cc2c(OC)c1OC	1	44*	0	11	-4	+	+
O=C(Cc1ccc(Cl)cc1)Nc1ccc2c(c1)C(=O)NC2=O	·	60*	0	5	-3	51*	35*
COCC(=O)N(C)c1nnc(-c2ccccn2)s1	0	52*	-6	6	19	92*	69*
COc1ccc2cc(C(=O)C3CCCN(C(=O)c4snnc4C)C3)ccc2c1 (stereo not given)	2	108*	-5	5	3	136*	117*
C[C@H](CO)N1C[C@H](C)[C@@H](CN(C)S(=O)(=O)c2ccc(Cl)cc2)Oc2c(NC(=O)Nc3cccc4ccccc34)cccc2C1=O	-4	·	·	·	·	·	·
CCN1C(=O)CSc2ccc(C(=O)NCc3ccccc3OC)cc21	2	2	-1	10	-1	·	·
O=C(/C=C/c1cccs1)Nc1nc(-c2ccccc2)cs1	3	1	-4	10	9	·	·
O=c1c2ccccc2nc(/C=C/c2ccc(O)cc2)n1-c1ccc(O)cc1	-3	9	2	27	-9	·	·
Cc1cc2[nH]c(=O)c(=O)[nH]c2cc1S(=O)(=O)NC1CCC(C)CC1 (stereo not given)	-1	29*	-1	14	3	191*	188*
O=C(NN=C1CCCc2ccccc21)c1ccc([N+](=O)[O-])cc1	·	·	·	·	24	·	·
CS(=O)(=O)NN1C(=O)c2ccccc2NC1c1ccccc1 (stereo not given)	·	34*	-1	4	-9	13	-4	GDH-TPI dose=5.4*
CCc1c(C)nc2ncnn2c1N1CCCC(C(=O)Nc2cc(F)ccc2C)C1 (stereo not given)	11	28*	0	16	·	8	0
COc1ccc(OC2C=CC(c3ccccc3)OC2COC(=O)CCC(C)=NOC(C)c2cc(-c3c(C)cc(C)cc3C)no2)cc1 (stereo not given)	·	·	·	·	3	·	·
CC(C)NC(=O)Nc1ccc2c(c1)CC(=O)N([C@H](C)CO)C[C@@H](C)[C@H](CN(C)C(=O)Nc1ccc(C(F)(F)F)cc1)O2	0	·	·	·	·	·	·
Cc1cccc(-c2cnc3cccnn23)c1	0	45*	-4	1	·	-8	-7
Cc1noc(C)c1NC(=O)N(C)C[C@H]1Oc2ncc(C#CC(C)C)cc2C(=O)N([C@H](C)CO)C[C@@H]1C	0	·	·	·	·	·	·
Cc1c(C)c2ccc(OC(C)C(=O)NCCCn3ccnc3)c(C)c2oc1=O (stereo not given)	5	55*	-5	21	15	67*	51*
COc1ccc(C=Nn2cnnc2)cc1COc1ccccn1	·	·	·	·	6	·	·
